IL1B secr inh: inflammasome signaling inhibition, IL-1 beta readout; THP-1 LPS/ATP IL-1B secretion, AlphaLISA, 16 h; hits give low values; activity change, % at 57.5 µM; actives 4.7% (n = 360,000); in the data active = activity change below about -50%; inconclusive = mostly about -30% to -49%; also: % is scaled to controls: 0 for no effect and ±100 for the full control effect
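THP-1 cells pretreated 1 hr with compounds (up to 57.5 uM final), then stimulated with LPS (250 ng/mL final) plus ATP (1.25 mM final); secreted IL-1B measured by AlphaLISA after 16 hr, decreased signal indicating inhibition.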
ATXN viability: reduces viability in counter-screen for ATXN expression inhibitors; actives 0.49% (n = 400,000); AID 651635; S2 cells (HEK-293 line with an ATXN2-luciferase reporter) viability, CellTiter-Fluor protease fluorescence, 24 h; Potency, µM (titrated, usually from 56.7 µM), hits mostly cytotoxic; also: potency is read from the fitted curve at half-maximal effect; nearly all actives have a fitted effect of over 40% in size
USP1 inh: inhibitors of human USP1/UAF1 deubiquitinase. O94782. recombinant USP1/UAF1, Ub-Rhodamine cleavage fluorescence. Potency, µM (series often up to 57.1 µM), inactives show at the top dose activity change, negative = inhibition, usual class: inhibitors. actives 0.23% (n = 390,000). AID 743255; also: potency is read from the fitted curve at half-maximal effect; % is scaled to controls: 0 for no effect and ±100 for the full control effect; nearly all actives have a fitted effect of over 60% in size
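USP1/UAF1 complex (1 nM) preincubated 15 min at room temperature with compound, then Ub-Rho substrate (150 nM final) added. Kinetic fluorescence at 480/540 nm over 6 reads at 60 s intervals; 50 mM HEPES pH 7.8, 0.5 mM EDTA, 0.1 mg/ml BSA, 1 mM TCEP, 0.01% Tween-20.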
ATXN2 expr inh: inhibitors of ATXN2 expression; Potency, µM (doses to about 57 µM), for the others: top-dose activity change, negative = inhibition, most hits filed as inhibitors; AID 1745845; actives 0.72% (n = 360,000); HEK-293 ATXN2-luciferase reporter, luminescence, 24 h; also: potency is read from the fitted curve at half-maximal effect; % is scaled to controls: 0 for no effect and ±100 for the full control effect; nearly all actives have a fitted effect of over 55% in size
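qHTS (up to 57 uM final) was run with 24 h compound exposure of reporter cells at 37 °C. Each well was multiplexed: SteadyGlo luminescence measured ATXN2-luciferase expression after a fluorogenic Gly-Phe-AFC viability readout (25 uM final).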
USP2a inh: inhibitors of human ubiquitin-specific protease USP2a. USP2 core, Ub-CHOP2 coupled fluorogenic reporter, 485/531. Potency, µM (top dose mostly 38.3 µM), without a hit: at the top dose activity change, negative = inhibition, usual class: inhibitors. actives 0.01% (n = 330,000). AID 463254;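 also: potency is read from the fitted curve at half-maximal effect; plate controls were DMSO wells for no effect and full inhibition by NEM control for full effect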
Target sequence (O75604 whole entry, looked up): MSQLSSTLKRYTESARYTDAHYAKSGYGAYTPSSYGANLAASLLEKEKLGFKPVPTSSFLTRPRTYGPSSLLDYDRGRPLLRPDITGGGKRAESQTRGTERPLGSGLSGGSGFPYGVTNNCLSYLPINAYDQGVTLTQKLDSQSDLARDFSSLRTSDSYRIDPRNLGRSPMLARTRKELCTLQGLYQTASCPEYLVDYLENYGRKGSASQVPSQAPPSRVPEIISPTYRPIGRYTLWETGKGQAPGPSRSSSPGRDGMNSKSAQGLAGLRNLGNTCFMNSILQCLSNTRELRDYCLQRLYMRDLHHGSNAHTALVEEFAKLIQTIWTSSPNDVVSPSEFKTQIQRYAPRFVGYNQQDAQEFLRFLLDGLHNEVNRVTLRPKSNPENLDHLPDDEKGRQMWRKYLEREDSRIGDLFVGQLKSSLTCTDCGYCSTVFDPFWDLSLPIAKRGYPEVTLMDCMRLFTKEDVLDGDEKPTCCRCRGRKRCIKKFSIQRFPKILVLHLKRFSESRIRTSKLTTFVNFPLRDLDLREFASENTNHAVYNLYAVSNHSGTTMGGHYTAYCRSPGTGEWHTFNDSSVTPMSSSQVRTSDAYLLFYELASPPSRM
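Cell-free coupled assay: 10nM USP2 core preincubated 30min RT with compound in Tris-HCl pH 8.0/CaCl2/CHAPS buffer, then 25nM Ub-CHOP2 and 25nM reporter substrate; fluorescence (Ex 485/Em 531) read after 60min RT, normalized to NEM inhibition, concentration-response curves fitted.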
The depositor's hits bear a star; i = inactive; ? = inconclusive; nt = no result given. The list is not random: actives were taken first. Their share in the collection is about 4.8%. Unless noted, calls follow the shape of the dose curve; as a rule, active = well fitted curve in the direction sought with a large enough effect; inconclusive = small, poorly fitted or top-dose-only effect, or another doubt; inactive = no such curve, though single readings can be large; an effect the other way counts as inactive or inconclusive.

SMILES	IL1B secr inh	ATXN viability	USP1 inh	ATXN2 expr inh	USP2a inh
COc1ccc(C2CC(c3ccccc3C(F)(F)F)=NN2c2ccc(S(N)(=O)=O)cc2)cc1 (stereo not given)	-4	nt	-20%	?	1%
Cc1ccc(S(=O)(=O)NCC(=O)NCC(=O)NCCc2ccc(Cl)cc2)cc1C	?	i	1%	nt	nt
CCOC(=O)Cn1nc(NC(=O)c2ccc(C(=O)OC)cc2)cc1C	-96*	i	-5%	-5%	-1%
CCN(CCS(=O)(=O)c1ccc(Br)cc1)Cc1nc2ccccc2c(=O)[nH]1	-52*	i	-13%	-18%	-2%
O=c1cc(-c2ccc(O)cc2)oc2c(O)c(O)c(O)c(O)c12	-3	i	10µM*	4%	-1%
CCSC1(SCC)N=C(N)C2(C#N)C(c3ccc(F)cc3)C12C#N (stereo not given)	-109*	?	-7%	?	3%
Cc1cnc(-n2ncc(C(=O)NCCN3CCOCC3)c2C(C)C)nc1-c1ccc(F)cc1	nt	i	nt	nt	nt
Clc1ccccc1Nc1nc(-c2cccnc2)cs1	-87*	i	-22%	173%	-6%
O=C(CN1CCN(Cc2ccccc2)CC1)Nc1ccc2c(c1)CCC2	-86*	nt	1%	-1%	-2%
CCNC(=O)C1(C)CCCN(C(=O)c2sc(-c3ccccc3)nc2C)C1 (stereo not given)	11	i	nt	5%	nt
Cc1ccc(Cl)c(OCCCN(C)Cc2ccccc2)c1	-77*	i	-5%	-20%	-10%
Cn1c(=O)c([N+](=O)[O-])c(NCc2ccccc2Cl)c2ccccc21	-79*	i	4%	-12%	-6%
O=C(NCc1ccc(Cl)cc1)C1CCCN(c2ncnc3c2nc2n3CCCCC2)C1 (stereo not given)	13	i	-20%	nt	1%
Cc1c(Cl)cccc1N=Cc1ccc([N+](=O)[O-])s1	-102*	?	32µM*	?	7%
COC(=O)c1cccc(NC(=O)c2ccco2)c1	-5	i	-1%	5%	4%
Cc1ccc(C)c(N2CCN(C(=O)C3CCCN(S(=O)(=O)c4cccc5nonc45)C3)CC2)c1 (stereo not given)	nt	i	-22%	-1%	nt
CSc1nc(NCc2ccco2)c2ccccc2n1	-13	i	3%	-13%	7%
O=C(Nc1cc(S(=O)(=O)N2CCOCC2)ccc1N1CCOCC1)c1cc2c(s1)CCC2	-57*	i	-11%	-10%	-1%
COc1cccc2[nH]c3c(N4CCC(C)CC4)ncnc3c12	-52*	i	4%	-3%	0%
CCOC(=O)C1(Cc2cccc(OC)c2)CCN(Cc2ccc(OC)c(O)c2)CC1	?	?	-23%	-20%	-2%
Cc1cc(C)c(C#N)c(SCC(=O)c2ccc(Cl)cc2Cl)n1	-93*	i	-24%	-14%	0%
CN1CCN(c2nc(-c3ccncc3)nc3ccccc23)CC1	-57*	i	-2%	?	2%
COc1cc(C#N)ccc1OCC(=O)N1CCc2ccccc2C1	-12	i	8%	2%	0%
CC(=O)C1=C(C)NC(SCC(=O)c2ccc(Cl)cc2)=C(C#N)C1c1ccco1 (stereo not given)	-62*	i	?	-1%	-4%
O=C(Nc1cccc(N=Cc2cc(Br)cc(Br)c2O)c1)c1ccco1	40	i	28µM*	-19%	6%
SMILES	IL1B secr inh	ATXN viability	USP1 inh	ATXN2 expr inh	USP2a inh
Cc1ccc(-c2nc(CNC(=O)NC3CCCCC3)c(C)o2)cc1	nt	i	-22%	12%	nt
CCOc1ccc(Cc2cc([C@@H]3O[C@H](CO)[C@@H](O)[C@H](O)[C@@H]3O)ccc2Cl)cc1	nt	nt	nt	0%	nt
COc1cccc(CNC(=O)COC(=O)c2nc(Cl)c(Cl)c(Cl)c2Cl)c1	-101*	?	-14%	-38%	0%
CC(C)(C)N/C=C(\C#N)S(=O)(=O)c1ccc(Br)cc1	-17	i	-12%	-27%	1%
Cc1cc2cc(C)c3nnc(SCC(=O)N4CCN(C(=O)c5ccco5)CC4)n3c2cc1C	-74*	i	-4%	0%	nt
COC(=O)c1cccc(-c2ccc(/C=N/N3C(=O)C4C5C=CC(C6CC56)C4C3=O)o2)c1 (stereo not given)	0	i	-8%	-3%	-1%
O=C1NC(=S)S/C1=C/c1ccc(N2CCOCC2)o1	12	nt	?	9%	3%
CN(CC(=O)Nc1ccc(Cl)cc1)CC(=O)Nc1cc(Cl)ccc1C#N	-84*	i	?	-18%	-2%
O=C(CN1CCN(c2ccc(F)cc2)CC1)N1CCOCC1	7	i	0%	2%	1%
N#CC[C@H](C1CCCC1)n1cc(-c2ncnc3[nH]ccc23)cn1	nt	nt	nt	25%	nt
COc1ccc(OC)c(S(=O)(=O)NC2CC(=O)N(c3cccc(F)c3)C2)c1 (stereo not given)	0	i	-9%	6%	1%
CCn1c(C)c(C(C)=O)c(N2CCN(c3cccc(Cl)c3)CC2)nc1=S	-5	i	-16%	-13%	-2%
Cc1cc(NCCCn2ccnc2)n2ncc(-c3ccc(Cl)cc3)c2n1	?	?	-11%	20%	-2%
O=C(Cc1cccc(NC(=O)C2CCCN(C(=O)C3CCCC3)C2)c1)Nc1ccc(C(=O)N2CCCCC2)cc1 (stereo not given)	23	i	0%	4%	nt
O=C1N=C(N2CCN(Cc3ccccc3)CC2)S/C1=C/c1cccs1	nt	i	10%	40%	0%
COc1ccc(Nc2cc(C)c3ccccc3n2)cc1	-97*	i	-21%	32%	1%
Cc1ccccc1Nc1nc(NCc2ccco2)c2ccccc2n1	-102*	?	-6%	?	0%
NS(=O)(=O)c1cccc(NC(=O)COC(=O)CSCc2ccccc2)c1	12	i	-19%	5%	-7%
Cc1ccnc(Nc2nc(-c3ccccc3)cs2)c1	-6	i	-14%	nt	4%
O=C(C1CCN(S(=O)(=O)c2cccc3nonc23)CC1)N1CCN(c2cccc(Cl)c2)CC1	nt	?	-3%	-17%	nt
N#CC1(NC(=O)COC(=O)Cn2[nH]c(=O)c3ccccc3c2=O)CCCCC1	-2	i	-17%	-9%	1%
O=C1NN=C(c2ccccc2)C1Cc1ccccc1 (stereo not given)	0	i	-18%	1%	nt
CCOc1ccc(CC(=O)Nc2c(C(=O)c3ccccc3)oc3ccc(Cl)cc23)cc1OCC	nt	nt	-13%	1%	nt
CCOC(=O)Cc1ccc(NC(=O)n2ncc3cc(Cl)ccc32)cc1	nt	i	5%	20µM*	nt

Bioassay records (PubChem)
